# PubChem BioAssay
# Calls of active or inactive are those of the source. Unless noted, no rule for the calls is given here.
# Tests used:
# [1] = HepG2 liver cancer cell viability effects, profiling panel, resazurin fluorescence, 24 h, PK04 Diversity Set (AID 1172); conditions: higher = more signal
# [2] = basal S. cerevisiae growth modulation, no modifier, primary screen, OD600, strain BY4716, 24 h, basal condition (AID 1173); conditions: OD600, 24 h, higher = more signal, called active from +8 up or from −8 down
# [3] = MM1S myeloma cell viability, profiling panel, resazurin fluorescence, basal, 24 h, PK04 Diversity Set (AID 1174); conditions: higher = more signal, called active from +8 up or from −8 down;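 also: MM1S multiple myeloma cell line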
# [4] = target: Dihydroorotate dehydrogenase (quinone), mitochondrial (Plasmodium falciparum (isolate 3D7)) (UniProt Q08210); test: PfDHODH enzyme inhibitors, primary screen, biochemical, C-terminal His tag, absorbance 600 nm (AID 1175); conditions: DCIP absorbance 600 nm, higher = more signal, called active from +8 up or from −8 down;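 also: recombinant parasite enzyme with a five histidine tag at its C terminus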
# [5] = P. aeruginosa biofilm formation inhibitors, primary screen, strain PAO1, LB-PBS medium, absorbance 600 nm (AID 1176); conditions: P. aeruginosa PAO1 growth/biofilm, A600, 12 h; higher = more signal
# [6] = S. cerevisiae RM11-1a growth modifiers, primary screen, strain RM11-1a, OD600, basal, 24 h (AID 1177); conditions: OD600, 24 h, higher = more signal, called active from +8 up or from −8 down;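 also: cultures grown under basal conditions with no added stressor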
# [7] = E. coli acrAB mutant growth effects, primary screen, E. coli filamentation inducers, strain DRC39, OD650, 24 h (AID 1178); conditions: higher = more signal, called active from +8 up or from −8 down;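 also: growth measured as culture turbidity by optical density at 650 nm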
# [8] = E. coli acrAB mutant growth effects, primary screen, E. coli filamentation inducers, strain DRC39, OD650, 48 h (AID 1179);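 also: screen aims at cell division blockers that make cells filament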; conditions: E. coli DRC39 delta-acrAB growth, higher = more signal, called active from +8 up or from −8 down
# [9] = RPMI8226 myeloma cell viability, profiling panel, resazurin fluorescence, basal, 24 h, PK04 Diversity Set (AID 1180); conditions: higher = more signal;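 also: RPMI8826 multiple myeloma cell line at 5000 cells per well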
# [10] = target: E3 ubiquitin-protein ligase XIAP (Homo sapiens) (UniProt P98170); test: XIAP binders, primary screen, biophysical, small-molecule microarray, fluorescence 635 nm (AID 1181); conditions: small-molecule microarray binding, higher = more signal;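 also: score merges 667 nm emission and signal to noise over triplicate slides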
# [11] = system: XIP peptide (Xip251-270) binding; test: small-molecule binders of XIP peptide, primary screen, biochemical, small-molecule microarray, fluorescence 635/667 nm, 0.1 µg/mL protein (AID 1182); conditions: fluorescent protein binding, 635 nm, higher = more signal, called active from +8 up or from −8 down
# [12] = system: XIP peptide (Xip251-270); test: small-molecule binders of XIP peptide, primary screen, biochemical, small-molecule microarray, fluorescence 635/667 nm, 0.5 µg/mL protein (AID 1183); conditions: small-molecule microarray binding, fluorescence 635 nm; higher = more signal
# [13] = Plasmodium falciparum growth inhibition, primary screen, strain 3D7, DAPI fluorescence, 100 nL (AID 1184);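 also: parasites grown inside human red blood cells in medium with human serum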; conditions: P. falciparum 3D7 growth, 3 d, higher = more signal
# [14] = target: Homeobox protein Hox-A13 (Mus musculus) (UniProt Q62424); test: inhibitors of HoxA13-DNA binding, primary screen, biochemical, fluorescence polarization, labeled oligonucleotide (AID 1185); conditions: 15 min, higher = more signal, called active from +8 up or from −8 down
# [15] = inhibitors of hydroxyurea-induced Chk1 phosphorylation, primary screen, imaging, HeLa, phospho-Chk1 antibody, percent positive cells (AID 1186); conditions: hydroxyurea-induced phospho-Chk1 immunofluorescence imaging, higher = more signal
# [16] = inhibitors of hydroxyurea-induced Chk1 phosphorylation, primary screen, imaging, HeLa, phospho-Chk1 nuclear intensity (AID 1187); conditions: hydroxyurea-induced phospho-Chk1 immunofluorescence imaging, higher = more signal
# Sequence of Homeobox protein Hox-A13 (Mus musculus) (Q62424 whole entry, looked up): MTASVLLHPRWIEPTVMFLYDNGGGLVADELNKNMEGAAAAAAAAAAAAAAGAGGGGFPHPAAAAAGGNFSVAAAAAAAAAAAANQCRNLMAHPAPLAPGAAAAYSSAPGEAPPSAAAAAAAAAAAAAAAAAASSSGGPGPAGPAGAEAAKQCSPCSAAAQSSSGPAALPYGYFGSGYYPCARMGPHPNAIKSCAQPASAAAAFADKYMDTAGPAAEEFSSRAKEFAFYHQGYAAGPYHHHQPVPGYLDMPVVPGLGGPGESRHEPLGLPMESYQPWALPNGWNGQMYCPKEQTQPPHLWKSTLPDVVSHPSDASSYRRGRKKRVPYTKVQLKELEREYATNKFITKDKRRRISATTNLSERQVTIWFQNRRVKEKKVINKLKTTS
# Sequence of Dihydroorotate dehydrogenase (quinone), mitochondrial (Plasmodium falciparum (isolate 3D7)) (Q08210 whole entry, looked up): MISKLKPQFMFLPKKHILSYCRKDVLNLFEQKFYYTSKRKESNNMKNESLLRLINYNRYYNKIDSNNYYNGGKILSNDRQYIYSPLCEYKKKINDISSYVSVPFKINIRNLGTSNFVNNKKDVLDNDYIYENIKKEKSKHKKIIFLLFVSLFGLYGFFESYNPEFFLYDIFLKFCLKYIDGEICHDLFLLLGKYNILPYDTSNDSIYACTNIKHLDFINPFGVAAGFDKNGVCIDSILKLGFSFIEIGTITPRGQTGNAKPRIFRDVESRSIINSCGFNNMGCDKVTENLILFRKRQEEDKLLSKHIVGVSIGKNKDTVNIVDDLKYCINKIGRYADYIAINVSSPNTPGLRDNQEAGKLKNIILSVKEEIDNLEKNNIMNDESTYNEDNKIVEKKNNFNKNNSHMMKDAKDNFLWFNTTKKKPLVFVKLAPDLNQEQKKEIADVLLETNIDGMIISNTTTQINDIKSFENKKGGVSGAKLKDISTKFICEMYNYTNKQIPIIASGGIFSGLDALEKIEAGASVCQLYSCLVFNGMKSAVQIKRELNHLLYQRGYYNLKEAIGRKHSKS
# Sequence of E3 ubiquitin-protein ligase XIAP (Homo sapiens) (P98170 whole entry, looked up): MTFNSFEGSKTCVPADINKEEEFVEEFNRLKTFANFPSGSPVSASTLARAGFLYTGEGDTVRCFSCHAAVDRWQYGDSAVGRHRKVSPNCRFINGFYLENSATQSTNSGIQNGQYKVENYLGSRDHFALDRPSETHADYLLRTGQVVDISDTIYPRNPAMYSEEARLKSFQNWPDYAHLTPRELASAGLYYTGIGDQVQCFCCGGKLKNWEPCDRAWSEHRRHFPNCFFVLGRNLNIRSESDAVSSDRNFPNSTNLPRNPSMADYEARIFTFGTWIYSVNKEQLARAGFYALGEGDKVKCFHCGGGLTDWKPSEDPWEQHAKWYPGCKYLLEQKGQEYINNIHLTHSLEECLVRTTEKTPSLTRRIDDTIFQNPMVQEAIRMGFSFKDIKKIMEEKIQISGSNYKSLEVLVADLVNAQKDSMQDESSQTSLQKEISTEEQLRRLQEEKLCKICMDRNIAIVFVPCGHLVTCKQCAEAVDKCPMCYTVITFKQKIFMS
SMILES,z-score [1],z-score [2],z-score [3],composite z-score [4],z-score [5],z-score [6],z-score [7],z-score [8],z-score [9],composite z-score [10],composite z-score [11],composite z-score [12],z-score [13],z-score [14],z-score [15],z-score [16]
CC(c1ccccc1)C(O)C1C=CC2C(=O)N(Cc3ccccc3)C(=O)C2N1n1cnnc1 (stereo not drawn),-0.69,-6.59 (inactive),-0.652 (inactive),0.381 (inactive),0.492 (inactive),0.263 (inactive),-0.491 (inactive),-2.39 (inactive),-0.161,0.456,-0.429 (inactive),0.908,-0.864,-1.93 (inactive),0.106 (inactive),-0.634 (inactive)
COC(=O)[C@@]1(Cc2ccc(F)cc2)[C@H]2c3cc(C(=O)N4CCCC4)n(Cc4ccc(Cl)c(C(F)(F)F)c4)c3C[C@H]2CN1C(=O)c1ccccc1,-1.03,1.55 (inactive),-2.02 (inactive),0.0979 (inactive),0.84 (inactive),0.78 (inactive),-0.178 (inactive),0.272 (inactive),-3.32,0.553,0.15 (inactive),0.625,-1.45,-2.22 (inactive),0.612 (inactive),-0.126 (inactive)
COc1cc2c(cc1O)C(c1ccc(CN3CCCC3)cc1)N(Cc1sc3ccccc3c1Cl)CC2 (stereo not drawn),-0.307,-1.82 (inactive),-0.527 (inactive),-2.82 (inactive),0.0619 (inactive),0.953 (inactive),1.23 (inactive),0.25 (inactive),-1.05,0.0815,0.656 (inactive),0.879,-1.58,-5.24 (inactive),0.356 (inactive),0.653 (inactive)
C=C(C(=O)CC[C@H](OC(=O)c1cccnc1)c1ccccc1OCCO)C(C)C,0.3,-0.993 (inactive),-1.5 (inactive),-0.429 (inactive),0.686 (inactive),-0.237 (inactive),0.283 (inactive),0.237 (inactive),-2.14,-0.0994,0.698 (inactive),0.564,-2.3,-4.71 (inactive),0.321 (inactive),0.0728 (inactive)
COCCOC(=O)N1C(=O)[C@@]2(c3cc(C#CCCO)ccc31)[C@H](C(=O)NC[C@H](O)c1ccccc1)[C@H]1C(=O)O[C@H](c3ccccc3)[C@H](c3ccccc3)N1[C@@H]2c1ccc(OCCO)cc1,0.76,0.757 (inactive),0.857 (inactive),-0.689 (inactive),1.75 (inactive),1.21 (inactive),0.696 (inactive),-0.567 (inactive),1.43,0.275,-0.0001 (inactive),0.577,-1.99,-1.64 (inactive),0.0945 (inactive),0.298 (inactive)
CCCC[C@H]1OB(O)C[C@H]2C1=C(COc1ccccc1)C[C@H]1C(=O)N(Cc3ccccc3)C(=O)[C@H]12,0.552,-1.91 (inactive),0.804 (inactive),-1.25 (inactive),-0.802 (inactive),-0.0955 (inactive),0.875 (inactive),-0.281 (inactive),0.421,0.0617,-0.0195 (inactive),-0.0475,0.589,-6.65 (inactive),0.0918 (inactive),0.206 (inactive)
COCCCNC(=O)[C@@]1(Cc2ccccc2I)c2ccccc2C(=O)N(Cc2ccccc2)[C@H]1c1ccc(CO)cc1,0.348,0.346 (inactive),1.01 (inactive),1.17 (inactive),-0.205 (inactive),2.28 (inactive),0.322 (inactive),-0.15 (inactive),1.5,-0.193,0.433 (inactive),0.736,-1.04,-4.39 (inactive),-0.0143 (inactive),0.371 (inactive)
Cc1ccc(S[C@]2(C(=O)NCCCN(C)C)CC(=O)N(Cc3ccccc3)[C@@H]2c2ccc(CO)cc2)cc1,-0.519,-0.686 (inactive),0.833 (inactive),-0.336 (inactive),0.317 (inactive),-0.358 (inactive),-0.194 (inactive),-0.435 (inactive),0.63,-0.185,-0.712 (inactive),0.135,-1.07,-2.18 (inactive),0.327 (inactive),0.603 (inactive)
C=CCOC(=O)[C@@H]1[C@H]2C(=O)O[C@H](c3ccccc3)[C@H](c3ccccc3)N2[C@H](c2ccc(OCCOC(=O)[C@H]3C[C@H]4C(=O)N[C@@H](CCCC[N+](C)(C)C)C(=O)N4[C@H]3c3cccc(OCCO)c3)cc2)[C@@]12C(=O)Nc1ccc(I)cc12,-0.0059,1.68 (inactive),-1.05 (inactive),-0.483 (inactive),3.37 (inactive),1.12 (inactive),-0.708 (inactive),-1.23 (inactive),-0.521,0.104,1.31 (inactive),0.646,-1.82,1.38 (inactive),-0.118 (inactive),-0.176 (inactive)
Oc1ccc2cc[n+](Cc3cccc(OC(F)(F)F)c3)cc2c1,-0.975,0.236 (inactive),-0.304 (inactive),-1.09 (inactive),0.0061 (inactive),0.585 (inactive),0.4 (inactive),0.743 (inactive),-1.07,0.202,0.143 (inactive),0.558,0.233,-3.08 (inactive),-0.208 (inactive),-0.16 (inactive)
CC(C)C(CO)N1C(=O)[C@@H]2[C@H]3C(=O)OCC=C[C@H]3OC23C=CCN(c2ccc4ccccc4c2)C(=O)[C@@H]13 (stereo partly drawn),-0.128,0.485 (inactive),0.112 (inactive),0.958 (inactive),-0.497 (inactive),1.24 (inactive),0.483 (inactive),0.347 (inactive),0.133,-0.0476,0.0164 (inactive),-0.525,-0.279,-3.29 (inactive),0.207 (inactive),0.426 (inactive)
COCCCNC(=O)[C@@]1(Sc2ccc(C)cc2)CC(=O)N(Cc2ccccc2)[C@@H]1c1ccc(CO)cc1,0.802,0.0695 (inactive),0.495 (inactive),-0.0163 (inactive),0.366 (inactive),-0.194 (inactive),0.234 (inactive),0.127 (inactive),1.01,-0.0492,-0.496 (inactive),0.841,-0.471,-2.81 (inactive),-0.24 (inactive),-0.283 (inactive)
CCCNC(=O)[C@@]1(C)c2ccccc2C(=O)N(Cc2cc(F)cc(C(F)(F)F)c2)[C@H]1c1ccc(CO)cc1,1.08,-0.769 (inactive),1.16 (inactive),0.134 (inactive),-0.164 (inactive),0.196 (inactive),0.249 (inactive),0.113 (inactive),1.63,-0.181,1.33 (inactive),0.718,-0.8,-3.51 (inactive),0.309 (inactive),0.226 (inactive)
O=C(NCC(O)CO)[C@]1(CCS(=O)(=O)c2ccccc2)N=C(c2ccc(OCCCO)cc2)O[C@@H]1c1ccccc1 (stereo partly drawn),-0.015,0.53 (inactive),-0.57 (inactive),-0.162 (inactive),0.193 (inactive),-0.702 (inactive),-0.0686 (inactive),-0.276 (inactive),0.0882,-0.0203,1.51 (inactive),-0.0557,-0.434,-7.16 (inactive),0.429 (inactive),-0.0974 (inactive)
C=C(/C(=C/C[C@@H](OC(C)=O)c1ccc(CO)o1)c1cnc2ccccc2c1)C(C)C,-1.05,-0.177 (inactive),0.0858 (inactive),-8.23 (active),0.0721 (inactive),0.27 (inactive),0.99 (inactive),-0.0766 (inactive),0.0262,0.701,0.64 (inactive),0.764,-1.43,-5.54 (inactive),-0.0375 (inactive),0.0518 (inactive)
[N-]=[N+]=NCc1ccccc1C[C@]1(C(=O)NCc2ccccc2)COC(c2ccc(OCCCO)cc2)=N1,-1.89,1.55 (inactive),-5.64 (inactive),1.1 (inactive),0.385 (inactive),3.06 (inactive),1.45 (inactive),0.376 (inactive),-4.15,0.488,0.395 (inactive),0.689,-2.45,-6.24 (inactive),-0.403 (inactive),-0.737 (inactive)
C=CCN1Cc2ccccc2C[C@@]2(COC(c3ccc(OCCCO)cc3)=N2)C1=O,0.344,-2.27 (inactive),-8.12 (active),-0.993 (inactive),-0.127 (inactive),1.04 (inactive),1.32 (inactive),1.14 (inactive),-4.61,0.236,0.415 (inactive),0.793,-1.85,-3.96 (inactive),-0.221 (inactive),-0.208 (inactive)
O=C1C2C=CC(C(O)c3ccc(Br)cc3)N(n3cnnc3)C2C(=O)N1Cc1ccccc1 (stereo not drawn),-0.009,-17.1 (active),-0.381 (inactive),-1.37 (inactive),-0.184 (inactive),-23 (active),-0.999 (inactive),-1.96 (inactive),-0.396,1.33,0.568 (inactive),0.76,-0.084,0.314 (inactive),-0.47 (inactive),-0.618 (inactive)
